An excerpt weighted towards active compounds, which were near 13% of everything screened.
WT yeast gro inh: growth inhibition of WT yeast, mitochondrial fusion screen. mitochondrial fusion phenotypic screen, WT strain. inhibition, % at 10 µM. 190,000 compounds, 2.1% hits; in the data active = inhibition above about 58%; tested in S. cerevisiae
L major viab: reduces viability of Leishmania major promastigotes; resazurin fluorescence viability; inhibition, % at 10 µM; 200,000 compounds, 9% hits; in the data active = inhibition above about 50%;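 also: promastigotes grown with compound for 44 hours at 28 °C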
CHOP inhibitor: CHOP inhibition in unfolded protein response; CHO-K1 CHOP-promoter luciferase, tunicamycin-induced, 15-18 h; inhibition, % at 10 µM; 220,000 compounds, 3.8% hits; AID 2732;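 active = compounds that reduced the stress-induced luciferase reporter signal by more than about 70% of percent inhibition, limit read from the data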;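 also: 0% = tunicamycin plus vehicle and 100% = wells without tunicamycin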
RAM inhibit: blocks the yeast RAM network. S. cerevisiae dse1pr::URA3 reporter, 5-FOA growth OD615, 2 d; analog-sensitive cbk1-as2 kinase mutant strain. inhibition, % at 50 µM. 190,000 compounds, 1.8% hits;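 active = inhibition above a set limit, 3 SD over mean compound inhibition, cut at about 8.4% in these data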;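 also: 0% = DMSO-only wells with no growth and 100% = 10 µM 1-NA-PP1 full growth; inhibition rescues growth on 5-FOA so higher OD means more RAM inhibition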
* hit, by the source's call.

How did Cc1ccc(C)c(N2CCN(C(=O)c3csc4ccccc34)CC2)c1 do in these assays?
WT yeast gro inh: 74*; L major viab: 14; CHOP inhibitor: 80*; RAM inhibit: 2

How did O=c1c(Cl)c(Cl)cnn1Cc1ccc(F)cc1 do in these assays?
WT yeast gro inh: 20; L major viab: 73*; CHOP inhibitor: -99; RAM inhibit: 1

Results for O=C(N/N=C/c1ccc([N+](=O)[O-])o1)c1ccc(O)cc1 ?
WT yeast gro inh: 5; L major viab: 100*; CHOP inhibitor: 26; RAM inhibit: 2

How did COc1cc([N+](=O)[O-])ccc1NC(=O)Nc1nc2c(s1)CCCC2 do in these assays?
WT yeast gro inh: 4; L major viab: 11; CHOP inhibitor: 73*; RAM inhibit: 3

What do the screens show for `CCOc1cc(N2CCOCC2)c(OCC)cc1NC(=O)COC(=O)c1cc2ccccc2cc1O`?
WT yeast gro inh: 9; L major viab: 62*; CHOP inhibitor: 39; RAM inhibit: 8

What do the screens show for `COc1ccc(S(=O)(=O)N2CCC(O)(c3cccnc3)CC2)cc1OC`?
WT yeast gro inh: -3; L major viab: 6; CHOP inhibitor: 19; RAM inhibit: 1

What do the screens show for `O=C1/C(=C\c2ccc(O)c(O)c2)C(c2ccccc2)=NN1c1ccccc1`?
WT yeast gro inh: 6; L major viab: 99*; CHOP inhibitor: 30; RAM inhibit: 8

How did CSc1sc(C(=O)NNC(C)=O)c2c1C=CCC2 do in these assays?
CHOP inhibitor: 13

Results for O=C(CSc1ncccn1)NC(=O)c1ccccc1 ?
WT yeast gro inh: -6; L major viab: 1; CHOP inhibitor: 27; RAM inhibit: 0

Results for Cc1noc(C)c1S(=O)(=O)N1CCCC(C(=O)NCCc2ccc(Cl)cc2)C1 (configuration not stated) ?
WT yeast gro inh: 14; L major viab: 100*; CHOP inhibitor: -13; RAM inhibit: 1

What do the screens show for `O=C(c1cccs1)N1N=C(c2ccccc2)CC1c1ccccc1O` (configuration not stated)?
WT yeast gro inh: 44; L major viab: 32; CHOP inhibitor: 10; RAM inhibit: 2

How did Cc1ccc(C(=O)NC(=S)Nc2cc(C(F)(F)F)ccc2Cl)cc1 do in these assays?
WT yeast gro inh: 7; L major viab: -6; CHOP inhibitor: 12; RAM inhibit: -1

How did Cc1ccc(Cl)cc1N1CCN(c2cccc[n+]2C)CC1 do in these assays?
WT yeast gro inh: 11; L major viab: 74*; CHOP inhibitor: 19; RAM inhibit: -2

Results for COc1coc(/C=C/C(=O)O)cc1=O ?
WT yeast gro inh: -10; L major viab: -5; CHOP inhibitor: -1; RAM inhibit: 0

What do the screens show for `Cc1onc(-c2ccccc2Cl)c1C(=O)N(Cc1nc(-c2ccccc2)no1)C1CCCCC1`?
WT yeast gro inh: 44; L major viab: 54*; CHOP inhibitor: 20; RAM inhibit: 4

What do the screens show for `Nc1c2c(nc3ccc(Br)cc13)N(c1ccccc1)CC2`?
WT yeast gro inh: 0; L major viab: 100*; CHOP inhibitor: 3; RAM inhibit: 0

What do the screens show for `C=CCc1ccc(OCC(O)CN2CCN(Cc3ccc(Cl)cc3)CC2)c(OC)c1` (configuration not stated)?
WT yeast gro inh: 31; L major viab: 93*; CHOP inhibitor: 51; RAM inhibit: -1

Results for Clc1ccc(C[n+]2cc(-c3ccccc3)n3c2CCC3)cc1Cl ?
WT yeast gro inh: 1; L major viab: 99*; CHOP inhibitor: -11; RAM inhibit: -1

How did CCOc1cc(/C=N/NC(=O)c2cc(C)[nH]n2)ccc1OC(=O)c1ccc([N+](=O)[O-])cc1 do in these assays?
WT yeast gro inh: 21; L major viab: -3; CHOP inhibitor: 79*; RAM inhibit: 7

How did Cc1ccc(C)c(OCC(O)CN2CCC(CN3C(=O)c4cccc5cccc(c45)C3=O)CC2)c1 (configuration not stated) do in these assays?
WT yeast gro inh: 37; L major viab: 100*; CHOP inhibitor: 76*; RAM inhibit: -1

How did CN1CC(=O)Nc2ccc(F)cc2C1=O do in these assays?
WT yeast gro inh: 60*; L major viab: -6; CHOP inhibitor: 35; RAM inhibit: 1

What do the screens show for `CC(=O)Nc1ccc(Oc2ccc([N+](=O)[O-])cc2Cl)cc1`?
WT yeast gro inh: 32; L major viab: -2; CHOP inhibitor: 10; RAM inhibit: 3

Results for Cc1ccc(C)c2[nH]c(=O)c(CN(Cc3nnnn3C3CCCCC3)CC3CCCO3)cc12 (configuration not stated) ?
WT yeast gro inh: -1; L major viab: 100*; CHOP inhibitor: 38; RAM inhibit: 0

Results for N#Cc1ccc(C(c2nnnn2C2CCCC2)N2CCC(Cc3ccccc3)CC2)cc1 (configuration not stated) ?
WT yeast gro inh: 14; L major viab: 1; CHOP inhibitor: 24; RAM inhibit: 5

What do the screens show for `CCOc1ccccc1NC(=O)Cn1nnc(C(=O)Nc2ccccc2Cl)c1N`?
WT yeast gro inh: 10; L major viab: 0; CHOP inhibitor: 73*; RAM inhibit: 6

How did O=C(/C=C/c1ccc(S(=O)(=O)NCc2ccco2)cc1)N1CCN(c2ccccc2)CC1 do in these assays?
WT yeast gro inh: 4; L major viab: 12; CHOP inhibitor: 26; RAM inhibit: 5

Results for CC1(C)CC(/C=C/c2ccccc2)=Nc2ccccc2N1 ?
CHOP inhibitor: -14

How did Cn1cccc1CC(=O)NNC(=O)Nc1cccc(Cl)c1 do in these assays?
WT yeast gro inh: 6; L major viab: -6; CHOP inhibitor: 8; RAM inhibit: 2

Results for Cc1ccccc1Cn1c(=O)n(-c2ccccc2)c(=O)c2ccc(C(=O)NCc3ccco3)cc21 ?
WT yeast gro inh: 11; L major viab: -6; CHOP inhibitor: 81*; RAM inhibit: 2

What do the screens show for `CCN(CC)S(=O)(=O)c1cccc(-c2nnc(-c3ccc(C)cc3)o2)c1`?
WT yeast gro inh: 6; L major viab: 1; CHOP inhibitor: 4; RAM inhibit: 7

How did COc1cc([C@@H]2C[C@H]3CN(c4ccccc4)C(=O)[C@]34CCCN24)cc(OC)c1OC do in these assays?
WT yeast gro inh: 9; L major viab: 2; CHOP inhibitor: 78*; RAM inhibit: 1

Results for COc1cccc(OCC(O)CN2CCOCC2)c1 (configuration not stated) ?
WT yeast gro inh: -3; L major viab: 1; CHOP inhibitor: -4; RAM inhibit: -1

How did COc1ccc(NC(=O)CCN2C(=O)c3ccncc3C2=O)cc1OC do in these assays?
CHOP inhibitor: -13

What do the screens show for `O=C(CCN1CCCCC1)N/N=C/c1c[nH]c2ccccc12`?
CHOP inhibitor: -10

Results for CC(/C=C/c1ccc2c(c1)OCO2)=N\NC(=O)COc1ccccc1C ?
WT yeast gro inh: 10; L major viab: -5; CHOP inhibitor: -4; RAM inhibit: 2

Results for COc1cc(C(=O)OCC(=O)Nc2c(F)cccc2F)cc(OC)c1C ?
WT yeast gro inh: -5; L major viab: -3; CHOP inhibitor: 94*; RAM inhibit: 3

How did CCOC(=O)CC(NC(=O)c1cccc2c1C(=O)N(Cc1cccnc1)C2)c1ccc(OCC)c(OC)c1 (configuration not stated) do in these assays?
WT yeast gro inh: 11; L major viab: 1; CHOP inhibitor: 7; RAM inhibit: 2
